Measurements as given in the supplement of paper PMC12024529.
“And” between values parts separate entries of the source, which are not always exact repeats. Equal values may be shown once.

Each compound was assayed on HEK293 WT BDD-FVIII-Gluc (assay: secreted FVIII-Gluc luciferase Z-score vs DMSO control; higher = more FVIII-Gluc secretion). Settings: 5 µM.
Method: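 Natural plant-compound library (480 compounds, ST catalogue IDs) screened on HEK293 cells stably expressing WT BDD-FVIII-Gaussia luciferase fusion at 5 µM. Secreted Gluc activity in the medium is given as a Z-score relative to DMSO controls.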

Row | Compound | secreted FVIII-Gluc luciferase Z-score
1 | CC(C)[C@@H]1CC[C@@H](C)C[C@H]1OC(=O)[C@@H](C)O | -0.146
2 | COc1cc2c(cc1OC)C(Cc1ccc(OC)c(OC)c1Oc1cc3c(cc1OC)-c1c(OC)c(OC)cc4c1C(C3)N(C)CC4)N(C)CC2 (stereo not drawn) | 0.304
3 | CC(C)CC(N)C(=O)O (stereo not drawn) | 0.117
4 | COC(=O)CC[C@@H](C)[C@H]1CC[C@H]2[C@@H]3CC[C@@H]4C[C@H](O)CC[C@]4(C)[C@H]3C[C@H](O)[C@]12C | 0.392
5 | COc1ccc2oc(-c3cccc(OC)c3OC)cc(=O)c2c1 | 0.436
6 | C=C(CO)C1Cc2c(ccc3c(=O)c4c(oc23)COc2cc(OC)c(OC)cc2-4)O1 (stereo not drawn) | 0.0519
7 | N[C@@H](Cc1c[nH]c2ccc(O)cc12)C(=O)O | 0.43
8 | O=C(CCc1ccc(O)cc1)c1c(O)cc(O)cc1O[C@@H]1O[C@H](CO)[C@@H](O)[C@H](O)[C@H]1O | 0.224 and 0.244
9 | CCC(C)(C)C(=O)O[C@H]1C[C@@H](C)C=C2C=C[C@H](C)[C@H](CC[C@@H]3C[C@@H](O)CC(=O)O3)[C@H]21 | -0.297
10 | NCC1OC(OC2C(CO)OC(OC3C(O)C(N)CC(N)C3OC3OC(CO)C(O)CC3N)C2O)C(N)C(O)C1OC1OC(CO)C(O)C(O)C1O (stereo not drawn) | 1.54
11 | COc1cc(CNC(=O)CCCC/C=C/C(C)C)ccc1O | -0.484
12 | C[C@]12CCC(=O)C=C1CC[C@@H]1[C@@H]2[C@@H](O)C[C@@]2(C)[C@H]1CC[C@]2(O)C(=O)CO | 4.35
13 | O=c1c(O)c(-c2ccccc2)oc2cc(O)cc(O)c12 | 0.586
14 | O=c1ccn([C@H]2C[C@H](O)[C@@H](CO)O2)c(=O)[nH]1 | 0.515
15 | Oc1ccc(/C=C/c2cc(O)cc(O)c2)cc1 | 0.294
16 | Cn1cnc2c1c(=O)[nH]c(=O)n2C | 0.889
17 | COc1ccc2[nH]cc(CCNC(C)=O)c2c1 | 0.108
18 | Nc1nc2ncc(CNc3ccc(C(=O)NC(CCC(=O)O)C(=O)O)cc3)nc2c(=O)[nH]1 (stereo not drawn) | -0.865
19 | COc1cc(C(=O)OC2CC(C)=CCC3(C)CCC(O)(C(C)C)C23)ccc1O (stereo not drawn) | -0.405

Row | Compound | secreted FVIII-Gluc luciferase Z-score
20 | NCCc1cnc[nH]1 | 0.378
21 | Cc1cc2c(C(C)C)c(O)c(O)c3c2c(c1-c1c(C)cc2c(C(C)C)c(O)c(O)c4c2c1OC4N)OC3N (stereo not drawn) | -0.0294
22 | COC(=O)[C@@H]1C(O)CCC2CN3CCc4c([nH]c5ccccc45)C3CC21 (stereo partly drawn) | 0.187
23 | C=C1CC/C=C(\C)CC[C@@H]2[C@@H]1CC2(C)C | 0.299
24 | CC1=C(/C=C/C(C)=C/C=C/C(C)=C/C(=O)O)C(C)(C)CCC1 | -0.377
25 | NC(=O)NCCC[C@H](N)C(=O)O | -0.102
26 | CCOC(=O)CCC(=O)OC1C(OC2C(C)C(OC3CC(C)(OC)C(O)C(C)O3)C(C)C(=O)OC(CC)C(C)(O)C(O)C(C)C(=O)C(C)CC2(C)O)OC(C)CC1N(C)C (stereo not drawn) | 0.0842
27 | C[C@H](O)[C@H](O)[C@@H](O)c1cnc2nc(N)[nH]c(=O)c2n1 | 0.588
28 | Cc1cc2ccc(=O)oc2cc1OC[C@@H](O)C(C)(C)O | -0.00524
29 | OC[C@H]1O[C@@H](O[C@@H]2[C@@H](CO)O[C@](O)(CO)[C@H]2O)[C@H](O)[C@@H](O)[C@H]1O | 0.26
30 | CO[C@H]1/C=C/O[C@@]2(C)Oc3c(C)c(O)c4c(O)c(cc(O)c4c3C2=O)NC(=O)/C(C)=C\C=C\[C@H](C)[C@H](O)[C@@H](C)[C@@H](O)[C@@H](C)[C@H](OC(C)=O)[C@@H]1C | -0.224
31 | COc1cc2nc(N3CCN(C(=O)c4ccco4)CC3)nc(N)c2cc1OC | 0.161
32 | COc1c(-c2ccc(O)c(O)c2)oc2cc(O)cc(O)c2c1=O | -0.415
33 | COc1c2ccoc2nc2c(OC)c(OCC(O)C(C)(C)O)ccc12 (stereo not drawn) | 0.695
34 | CC1CC[C@H](C(C)C)C(O)C1 (stereo partly drawn) | 0.453
35 | C=C[C@@]1(C)C=C2CC[C@@H]3[C@](C)(CCC[C@@]3(C)C(=O)O)[C@H]2CC1 | -0.481
36 | COc1ccc2c(c1OC)C(=O)O[C@@H]2[C@H]1c2c(cc3c(c2OC)OCO3)CCN1C | -0.0362
37 | CCn1nc(C(=O)O)c(=O)c2cc3c(cc21)OCO3 | -1.17
38 | CC1(C)[C@@H](O)CC[C@]2(C)[C@H]3C(=O)C=C4[C@@H]5C[C@@](C)(C(=O)O)CC[C@]5(C)CC[C@@]4(C)[C@]3(C)CC[C@@H]12 | 0.00884
